Screens: PubChem BioAssay, National Center for Advancing Translational Sciences (NCATS)
This is a sample that favours compounds with a hit; in the whole collection about 7.3% have one here.
VACV Venus inh = vaccinia inhibition (Venus reporter). 330,000 compounds, 0.46% hits. Potency, µM (series often up to 36.5 µM), for the others: at the highest dose activity change, negative = inhibition, most hits filed as inhibitors. Vaccinia virus Venus reporter expression, fluorescence; calls by dose curve; tested in A549 cells; also: potency is read from the fitted curve at half-maximal effect; nearly all actives have a fitted effect of over 30% in size
Vaccinia mCherry = inhibitors of vaccinia virus infection (mCherry reporter signal) | Vaccinia virus mCherry reporter infection, fluorescence | Potency, µM (series often up to 36.5 µM), inactives show top-dose activity change, negative = inhibition, most hits filed as inhibitors | 310,000 compounds, 0.63% hits | AID 720579; calls by dose curve; tested in A549 cells; also: potency is read from the fitted curve at half-maximal effect; nearly all actives have a fitted effect of over 35% in size
FMDV antiviral = antivirals against foot and mouth disease virus | FMDV antiviral cell-based qHTS | Potency, µM (highest dose often 57.9 µM), for inactives: at the highest dose activity change, negative = inhibition, most hits filed as inhibitors | 410,000 compounds, 1.2% hits; calls by dose curve; tested in HEK293T cells; also: read-out not given here; potency is read from the fitted curve at half-maximal effect; nearly all actives have a fitted effect of over 45% in size
HCMV inh = human cytomegalovirus inhibition. HFF cells, HCMV-luciferase reporter, 72 h; stronger effect = lower value. 410,000 compounds, 4.5% hits. activity change, negative = inhibition, % at 57.5 µM. AID 1259415; in the data active = activity change below about -60%; inconclusive = no clear call, values can overlap the other calls; inactive = above about -39%
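Compounds were evaluated in HFFs infected with an HCMV luciferase reporter virus (MOI 1 PFU/cell). Luciferase in lysates collected 72 h post infection served as the replication measure.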
HCV inh = HCV inhibition; AID 651820; 340,000 compounds, 3.4% hits; Potency, µM (titrated, usually from 41.8 µM), without a hit: at the top dose activity change, negative = inhibition, most hits filed as inhibitors; Huh7.5.1 HCVcc-Cre infection, luciferase reporter, 44 h; active = well fitted inhibition curve with a large enough effect; inconclusive = small, poorly fitted or top-dose-only effect, or another doubt; inactive = no such curve, though single readings can be large or run the other way; also: potency is read from the fitted curve at half-maximal effect
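HCVcc-Cre virus at an moi near 0.5 was added right after compound to cells cultured 4 h from seeding (1,000 cells/well). Luciferase activity was determined 44 h later, 15 min after substrate addition at RT.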
Starred values were filed as active, the others as inactive; i = inactive; ? = inconclusive; · = no result given; ! = a repeat was not active; [ ] = remark or other dose. % is scaled to controls: 0 for no effect and ±100 for the full control effect.

SMILES | VACV Venus inh | Vaccinia mCherry | FMDV antiviral | HCMV inh | HCV inh
Cc1ccc(NC(=O)c2ccc(F)c(S(=O)(=O)NCCc3ccccc3)c2)cc1F | -26.1% | ? | 2.5% | -74.9* | ·
Nc1ccc(/C=C/c2cc(Cl)nc3ccccc23)cc1 | -13.6% | -5.3% | · | · | ·
CN1CCN(C(c2ccc(Br)cc2)c2cc(Cl)c3cccnc3c2O)CC1 (stereo unspecified) | ? | ? | ? | 126.5 | 7.94µM*
CCn1c2ccccc2c2cc(NC(=O)C3CCN(S(=O)(=O)c4cccs4)CC3)ccc21 | -15.7% | -6.4% | · | 5.5 | 3.98µM*
O=C1NC2c3c(I)sc(I)c3C(=O)C2O1 (stereo unspecified) | ? | 10µM* | 39.8µM* | -10.3 | ?
O=C(NCC1(N2CCOCC2)CCCCC1)c1cnn(-c2nccc(-c3cccs3)n2)c1C1CC1 | ? | ? | -16.0% | · | ·
O=C(COc1ccccc1Cc1ccccc1)Nc1cccc(S(=O)(=O)N2CCOCC2)c1 | -24.3% | -8.0% | 2.7% | -28.7 | ?
Cc1ccc(NC(=O)C2=COCCO2)cc1S(=O)(=O)N1CCOCC1 | 0.1% | i | 6.8% | -26.2 | 34.7%
O=C(CN1CCOCC1)Nc1ccc(Oc2ccccc2)cc1 | · | · | 19.8% | 13.2 | -6.4%
CCCOc1ccc(CSc2nc3ccccc3[nH]2)cc1 | ? | ? | -4.3% | -92.2* | ·
C/C(=N\NC(=O)c1ccccc1F)c1ccc2c(c1)Nc1ccccc1S2 | ? | ? | ? | -69.2* | ?
Cc1cccc(C)c1NC(=O)c1sc(-n2nc(C)c(Cc3ccccc3)c2C)nc1C | -19.4% | -20.9% | -25.0% | -0.4 | ·
Cc1cccc(NC(=O)COC(=O)c2ccc(S(=O)(=O)N3CCCCCC3)cc2)c1 | -25.2% | -2.6% | -7.1% | -99.2* | 13.8%
COC(=O)c1c(C(=O)OC)c(-c2ccc(OC)cc2)n2c1CS(=O)(=O)C2 | · | · | -0.7% | -74.0* | -3.0%
CCOC(=O)c1[nH]c2ccc(Cl)cc2c1NC(=O)/C=C/c1ccc2c(c1)OCO2 | -1.0% | -9.5% | -6.2% | ? | 28.2%
NNC(=O)Nc1cccc(C(F)(F)F)c1 | -0.1% | -15.0% | -9.8% | 16.3 | 14.4%
COc1ccc(-c2cc(C(F)(F)F)n3nc(C(=O)Nc4cc(C)on4)cc3n2)cc1OC | 4.0% | · | -8.3% | -7.6 | ?
COCCN1C(=O)COCc2cc(-c3cnn(C)c3)ccc21 | · | · | · | 20.7 | ·
O=C(CN(Cc1ccccc1)C(=O)CCl)c1cccc(Br)c1 | -15.8% | i | ? | -98.7* | ?
COc1ccc(-c2sc3cc4c(cc3c2C#CC2(N)CCCCC2)OCO4)cc1 | ? | ? | 41.8% | -4.2 | 22.4µM*
Cc1ccc(-c2nc(CS(=O)CC(=O)NCCN3CCCC3)c(C)o2)cc1 (stereo unspecified) | -7.9% | -12.5% | -0.7% | 2.7 | -24.2%
CCN1CCN(C(c2ccc(F)cc2)c2c(O)cc(C)n(CCOC)c2=O)CC1 (stereo unspecified) | -1.2% | -3.4% | -15.1% | -4.5 | ·
Cc1ccc(-n2c(=O)c3cccnc3n2CC(=O)Nc2cccc(C)c2C)cc1 | -15.7% | -17.8% | -12.9% | -62.6* | ·
CCc1ccc(NC(=O)C2CCN(c3ncnc4c3nc3n4CCCCC3)CC2)cc1 | -9.4% | -4.4% | ? | -72.6* | ?
COC(=O)C(CCSC)NC(=O)C1CCN(c2ncnc3c2nc2n3CCCCC2)CC1 (stereo unspecified) | -7.2% | i | 15.7% | -100.4* | ·
SMILES | VACV Venus inh | Vaccinia mCherry | FMDV antiviral | HCMV inh | HCV inh
C#CCn1c(S(=O)(=O)Cc2ccccc2Cl)nc(-c2ccccc2)c1-c1ccccc1 | · | · | -16.5% | -69.9* | 5.2%
O=C(C[N+]12CCCc3cccc(c31)CCC2)c1ccccc1 | ? | -11.3% | · | · | ·
COc1ccc(CN2CCC3(CC2)c2ccccc2[C@@H](NC(=O)c2ccccc2OC)[C@@H]3O)cc1O | -12.1% | -22.8% | -9.0% | · | ·
O=C1[C@H](Cc2ccccc2)NC/C=C\C[C@H](c2ccc(Cl)cc2)N1Cc1ccc(Cl)cc1 | -21.1% | -3.3% | · | · | ·
CN=c1scc(-c2ccc([N+](=O)[O-])cc2)n1/N=C/c1ccco1 | -9.7% | -4.7% | 47.4% | -87.4* | 11.6%
O=c1c2ccccc2sc2ccccc12 | -3.5% | i | 55.3% | 39.1 | ?
CN=C1N[C@H](c2ccccc2)N(c2ccccc2)S1 | · | · | 52.4% | · | ·
Cc1cccc(Nc2ncnc3c2cnn3C)c1C | -13.3% | -15.2% | -12.0% | -26.0 | ·
CCN(C(=O)Cn1c(=O)n(-c2ccccc2)c(=O)c2ccc(C(=O)NCc3ccc4c(c3)OCO4)cc21)c1cccc(C)c1 | -14.7% | -12.4% | 24.5% | -13.4 | ·
O=C(c1cnn(-c2nccc(-c3ccccc3F)n2)c1C1CC1)N1CCCCC1c1cccnc1 (stereo unspecified) | -27.9% | ? | -8.3% | · | ·
CN(C)CCCN1c2ccccc2Sc2ccc(Cl)cc21 | ? | ? | ? | -66.1*! | ?
COc1ccc(-c2nnc(NC(=O)c3ccc(S(=O)(=O)N4CCCc5ccccc54)cc3)o2)cc1 | -16.3% | -15.9% | -16.6% | · | 10µM*
C/C(CC(=O)Nc1ccc([N+](=O)[O-])cc1)=N\NC(=O)c1ccccc1[N+](=O)[O-] | -17.9% | -2.4% | -9.6% | 0.8 | -13.0%
O=C(Nc1ccc(-c2cn3ccsc3n2)cc1)c1ccc(F)c(S(=O)(=O)N2CCOCC2)c1 | · | · | ? | ? | 5.62µM*
CCCN1CNc2c(c(=O)[nH]c(=S)n2CCc2cc(C)ccc2C)C1 | -21.1% | -23.7% | · | · | ·
COc1ccc(-c2csc3ncnc(N4CCN(c5ccccc5Cl)CC4)c23)cc1 | -20.0% | -22.3% | ? | -39.9 | ?
COc1ccc(C2CC(=O)c3c([nH]c(C(=O)OCc4ccccc4)c3C)C2)cc1OC (stereo unspecified) | -8.2% | -18.0% | ? | -8.5 | ·
COc1ccc(NC(=O)CCCSc2nc(-c3ccco3)cc(C(F)(F)F)n2)cc1OC | -24.3% | -27.2% | -26.2% | -15.8 | 15.8µM*
CC(C)CCn1c(Sc2nc3ccccc3s2)nc2c1c(=O)[nH]c(=O)n2C | · | · | 31.6µM* | -26.3 | -29.9%
COc1ccc(-c2cc(C(F)F)n3ncc(C(=O)n4ccnc4C)c3n2)cc1 | ? | -10.5% | 14.1µM* | 145.5 | -5.0%
CCN(CC)CCCN(Cc1cc2ccc(C)c(C)c2[nH]c1=O)C(=O)NC1CCCCC1 | · | · | 8.3% | 58.5 | 5.62µM*
CC(=O)N(O)[C@@H]1c2cc(C#N)ccc2OC(C)(C)[C@H]1O | · | · | -4.7% | · | ·
C#CCOc1ccc(/C=C2\SC(=S)N(Cc3cccnc3)C2=O)cc1 | 2.5% | -4.7% | 17.9% | -73.2* | -8.0%
CCOc1ccccc1-c1noc(CCCC(=O)Nc2cccc(C(F)(F)F)c2)n1 | 3.8% | -11.0% | -9.0% | 1.4 | ·
